Experimental data published in the supplement of paper PMC9492666.
Structures can show the parent of a compound that is named as a salt.

Assays:
HCC1937 = assay: relative cell viability, compound + erastin, vs DMSO (fraction of DMSO control); higher = less growth inhibition; conditions: 72 h
MDA-MB-231 = assay: as above; conditions: 72 h
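Also: viability read by CCK-8 kit in 96-well plates, part of a combination screen pairing lipid-metabolism-targeting compounds with erastin.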

Structure (SMILES)	relative cell viability (HCC1937)	relative cell viability (MDA-MB-231)
O=C(O)CC[C@H](O)C(=O)O [L-2-Hydroxyglutaric acid disodium] + CCOc1ccccc1-n1c(C(C)N2CCN(C(=O)COc3ccc(Cl)cc3)CC2)nc2ccccc2c1=O [erastin]	0.747	0.701
N#Cc1c(O)c2c(-c3ccc(-c4ccccc4O)cc3)csc2[nH]c1=O + CCOc1ccccc1-n1c(C(C)N2CCN(C(=O)COc3ccc(Cl)cc3)CC2)nc2ccccc2c1=O [erastin]	0.521	0.51
CN(C)C(=O)Nc1cccc(-c2ccc(N(C)C)cc2)c1 [Atglistatin] + CCOc1ccccc1-n1c(C(C)N2CCN(C(=O)COc3ccc(Cl)cc3)CC2)nc2ccccc2c1=O [erastin]	0.438	1.06
C[C@H]1N=C(N(C)C)N=C(N)N1 [Imeglimin hydrochloride] + CCOc1ccccc1-n1c(C(C)N2CCN(C(=O)COc3ccc(Cl)cc3)CC2)nc2ccccc2c1=O [erastin]	0.69	0.695
CS(=O)(=O)c1ccc(-c2nnc(/C=C/c3nnc(-c4ccc(C#N)cc4)o3)n2-c2ccccc2Cl)nc1 + CCOc1ccccc1-n1c(C(C)N2CCN(C(=O)COc3ccc(Cl)cc3)CC2)nc2ccccc2c1=O [erastin]	0.735	0.668
O=C1C=CC[C@@H]2[C@H]3CCCN4CCC[C@@H](CN12)[C@@H]34 [Sophocarpine] + CCOc1ccccc1-n1c(C(C)N2CCN(C(=O)COc3ccc(Cl)cc3)CC2)nc2ccccc2c1=O [erastin]	0.705	0.856
COc1ccc(-n2c(SCCCN3C(=O)c4cccc5cccc(c45)C3=O)nnc2-c2ccncc2)cc1 + CCOc1ccccc1-n1c(C(C)N2CCN(C(=O)COc3ccc(Cl)cc3)CC2)nc2ccccc2c1=O [erastin]	0.437	0.658
Nc1ncnc2c1ncn2C1OC(COP(=O)(O)O)C(O)C1O (centres undefined) [Adenosine 5'-monophosphate monohydrate] + CCOc1ccccc1-n1c(C(C)N2CCN(C(=O)COc3ccc(Cl)cc3)CC2)nc2ccccc2c1=O [erastin]	0.97	1.07
O=C(NC1CCN(CCCCC2(C(=O)NCC(F)(F)F)c3ccccc3-c3ccccc32)CC1)c1ccccc1-c1ccc(C(F)(F)F)cc1 [Lomitapide] + CCOc1ccccc1-n1c(C(C)N2CCN(C(=O)COc3ccc(Cl)cc3)CC2)nc2ccccc2c1=O [erastin]	0.201	0.436
CC1CC(OC(=O)C(O)c2ccccc2)CC(C)(C)C1 (centres undefined) [Cyclandelate] + CCOc1ccccc1-n1c(C(C)N2CCN(C(=O)COc3ccc(Cl)cc3)CC2)nc2ccccc2c1=O [erastin]	0.828	0.606
CCOP(=O)(OCC)C(=Cc1cc(C(C)(C)C)c(O)c(C(C)(C)C)c1)P(=O)(OCC)OCC + CCOc1ccccc1-n1c(C(C)N2CCN(C(=O)COc3ccc(Cl)cc3)CC2)nc2ccccc2c1=O [erastin]	0.534	0.648
O=c1ccc2cc(O)c(O)cc2o1 [Esculetin] + CCOc1ccccc1-n1c(C(C)N2CCN(C(=O)COc3ccc(Cl)cc3)CC2)nc2ccccc2c1=O [erastin]	0.648	0.711
CCCCCCCCCCCCCCOc1ccc(C(=O)OCC(=O)N(C)CC(=O)OCC)o1 [Olumacostat Glasaretil] + CCOc1ccccc1-n1c(C(C)N2CCN(C(=O)COc3ccc(Cl)cc3)CC2)nc2ccccc2c1=O [erastin]	0.549	0.477
COP(=O)(OC)OC(c1ccc(Cl)cc1)P(=O)(OC)OC (centres undefined) [Mifobate] + CCOc1ccccc1-n1c(C(C)N2CCN(C(=O)COc3ccc(Cl)cc3)CC2)nc2ccccc2c1=O [erastin]	0.875	1.06
CCC1=N[C@H]2C[C@@]3(C(=O)N(OC)c4ccccc43)[C@H]3CC1[C@@H]2CO3 [Humantenmine] + CCOc1ccccc1-n1c(C(C)N2CCN(C(=O)COc3ccc(Cl)cc3)CC2)nc2ccccc2c1=O [erastin]	0.573	0.63
O=S(=O)(O)c1ccc2cc(N=Nc3cc(S(=O)(=O)O)c4cccnc4c3O)ccc2c1 + CCOc1ccccc1-n1c(C(C)N2CCN(C(=O)COc3ccc(Cl)cc3)CC2)nc2ccccc2c1=O [erastin]	0.741	0.595
CCCC[S+]([O-])c1sc2nc(-c3cccs3)cc(-c3ccccc3)c2c1N (centres undefined) + CCOc1ccccc1-n1c(C(C)N2CCN(C(=O)COc3ccc(Cl)cc3)CC2)nc2ccccc2c1=O [erastin]	0.72	0.715
Cc1ccc(/C=C2\SC(=S)N(CCCCCC(=O)Nc3ccc(C(=O)O)c(O)c3)C2=O)cc1 + CCOc1ccccc1-n1c(C(C)N2CCN(C(=O)COc3ccc(Cl)cc3)CC2)nc2ccccc2c1=O [erastin]	0.715	0.638
c1cc(-c2cnn3cc(-c4ccc(OCCN5CCCCC5)cc4)cnc23)ccn1 [Dorsomorphin dihydrochloride] + CCOc1ccccc1-n1c(C(C)N2CCN(C(=O)COc3ccc(Cl)cc3)CC2)nc2ccccc2c1=O [erastin]	0.0948	0.362

Structure (SMILES)	relative cell viability (HCC1937)	relative cell viability (MDA-MB-231)
COc1ccc(/C=C/c2cc(O)cc(O[C@@H]3O[C@H](CO)[C@@H](O)[C@H](O)[C@H]3O)c2)cc1 [Deoxyrhapontin] + CCOc1ccccc1-n1c(C(C)N2CCN(C(=O)COc3ccc(Cl)cc3)CC2)nc2ccccc2c1=O [erastin]	0.576	0.699
O=C(NCCS(=O)(=O)c1ccc(C(F)(F)F)cn1)c1ccc(Cl)cc1 + CCOc1ccccc1-n1c(C(C)N2CCN(C(=O)COc3ccc(Cl)cc3)CC2)nc2ccccc2c1=O [erastin]	0.511	0.503
CC(C)(Oc1ccc(Cl)cc1)C(=O)O [Clofibric acid] + CCOc1ccccc1-n1c(C(C)N2CCN(C(=O)COc3ccc(Cl)cc3)CC2)nc2ccccc2c1=O [erastin]	0.923	0.592
O=C(CCCCc1ccc2c(c1)OCO2)N1CCCCC1 + CCOc1ccccc1-n1c(C(C)N2CCN(C(=O)COc3ccc(Cl)cc3)CC2)nc2ccccc2c1=O [erastin]	0.549	0.35
CCC(=O)Nc1cccc(Oc2nc(Nc3ccc(N4CCN(C)CC4)cc3OC)ncc2Cl)c1 + CCOc1ccccc1-n1c(C(C)N2CCN(C(=O)COc3ccc(Cl)cc3)CC2)nc2ccccc2c1=O [erastin]	0.255	0.795
N=C(N)NC(=N)NCCc1ccccc1 [Phenformin hydrochloride] + CCOc1ccccc1-n1c(C(C)N2CCN(C(=O)COc3ccc(Cl)cc3)CC2)nc2ccccc2c1=O [erastin]	0.756	0.999
Cc1c2c(=O)n(-c3ccccc3Cl)[nH]c2cc(=O)n1Cc1ccccn1 + CCOc1ccccc1-n1c(C(C)N2CCN(C(=O)COc3ccc(Cl)cc3)CC2)nc2ccccc2c1=O [erastin]	0.72	0.784
COc1ccc(Nc2ccn(-c3ccccc3)n2)cc1 + CCOc1ccccc1-n1c(C(C)N2CCN(C(=O)COc3ccc(Cl)cc3)CC2)nc2ccccc2c1=O [erastin]	0.686	0.902
C=C(C)[C@@H]1CC[C@]2(C)CC[C@]3(C)[C@H](CC[C@@H]4[C@@]5(C)CCC(=O)C(C)(C)[C@@H]5CC[C@]43C)[C@@H]12 + CCOc1ccccc1-n1c(C(C)N2CCN(C(=O)COc3ccc(Cl)cc3)CC2)nc2ccccc2c1=O [erastin]	0.608	0.594
Fc1ccc(-c2c3cccc(C(F)(F)F)c3nn2Cc2ccc(F)cc2Cl)cc1 + CCOc1ccccc1-n1c(C(C)N2CCN(C(=O)COc3ccc(Cl)cc3)CC2)nc2ccccc2c1=O [erastin]	0.797	0.509
CC(C)(Oc1ccc(C2CC2(Cl)Cl)cc1)C(=O)O (centres undefined) [Ciprofibrate] + CCOc1ccccc1-n1c(C(C)N2CCN(C(=O)COc3ccc(Cl)cc3)CC2)nc2ccccc2c1=O [erastin]	0.848	0.628
Nn1nnc2ccccc21 [1-Aminobenzotriazole] + CCOc1ccccc1-n1c(C(C)N2CCN(C(=O)COc3ccc(Cl)cc3)CC2)nc2ccccc2c1=O [erastin]	0.76	0.73
C=CC[S+]([O-])C[C@H](N)C(=O)O (some centres undefined) [Alliin] + CCOc1ccccc1-n1c(C(C)N2CCN(C(=O)COc3ccc(Cl)cc3)CC2)nc2ccccc2c1=O [erastin]	0.864	0.778
COc1ccc(N(C(=O)Nc2c(C)cccc2C)c2cc(Nc3ccc(N4CCN(C)CC4)cc3)ncn2)c(OC)c1 + CCOc1ccccc1-n1c(C(C)N2CCN(C(=O)COc3ccc(Cl)cc3)CC2)nc2ccccc2c1=O [erastin]	0.553	0.852
C=C(C)[C@@H]1CCC2=CC(=O)C[C@@H](C)[C@]2(C)C1 [Nootkatone] + CCOc1ccccc1-n1c(C(C)N2CCN(C(=O)COc3ccc(Cl)cc3)CC2)nc2ccccc2c1=O [erastin]	0.577	0.706
O=C(OC(C(F)(F)F)C(F)(F)F)N1CCN(Cc2ccc(C(F)(F)F)cc2N2CCCC2)CC1 + CCOc1ccccc1-n1c(C(C)N2CCN(C(=O)COc3ccc(Cl)cc3)CC2)nc2ccccc2c1=O [erastin]	0.583	0.74
CC1=C[C@]2(O)O[C@@]3(CC2=C(C)C)[C@@H](C)CC[C@@H]13 [Curcumenol] + CCOc1ccccc1-n1c(C(C)N2CCN(C(=O)COc3ccc(Cl)cc3)CC2)nc2ccccc2c1=O [erastin]	0.55	0.639
COc1cc([C@@H]2Oc3c(O)cc([C@H]4Oc5cc(O)cc(O)c5C(=O)[C@@H]4O)cc3[C@H]2CO)ccc1O [Silychristin] + CCOc1ccccc1-n1c(C(C)N2CCN(C(=O)COc3ccc(Cl)cc3)CC2)nc2ccccc2c1=O [erastin]	0.584	0.685
